High-throughput results as filed in PubChem.
The list is not random: actives were taken first. Their share in the collection is about 0.5%.
MLL CXXC-DNA inh – inhibitors of human MLL CXXC domain-DNA interaction; Q03164; MLL-CXXC / FITC-HOXA9 DNA fluorescence polarization; Potency, µM (highest dose often 115 µM), for the others: at the top dose activity change, negative = inhibition, usual class: inhibitors; 290,000 compounds, 0.037% hits; active means well fitted inhibition curve with a large enough effect in the polarisation, with a control signal flat, not every such curve was filed as active; inconclusive means small, poorly fitted or top-dose-only effect, or effect the other way, or a change in a side signal; inactive means no such curve, though single readings can be large or run the other way; the % refers to the polarisation; further: potency means the concentration at half of the fitted maximal effect
Target sequence (Q03164 whole entry, looked up, the tested form may be a part): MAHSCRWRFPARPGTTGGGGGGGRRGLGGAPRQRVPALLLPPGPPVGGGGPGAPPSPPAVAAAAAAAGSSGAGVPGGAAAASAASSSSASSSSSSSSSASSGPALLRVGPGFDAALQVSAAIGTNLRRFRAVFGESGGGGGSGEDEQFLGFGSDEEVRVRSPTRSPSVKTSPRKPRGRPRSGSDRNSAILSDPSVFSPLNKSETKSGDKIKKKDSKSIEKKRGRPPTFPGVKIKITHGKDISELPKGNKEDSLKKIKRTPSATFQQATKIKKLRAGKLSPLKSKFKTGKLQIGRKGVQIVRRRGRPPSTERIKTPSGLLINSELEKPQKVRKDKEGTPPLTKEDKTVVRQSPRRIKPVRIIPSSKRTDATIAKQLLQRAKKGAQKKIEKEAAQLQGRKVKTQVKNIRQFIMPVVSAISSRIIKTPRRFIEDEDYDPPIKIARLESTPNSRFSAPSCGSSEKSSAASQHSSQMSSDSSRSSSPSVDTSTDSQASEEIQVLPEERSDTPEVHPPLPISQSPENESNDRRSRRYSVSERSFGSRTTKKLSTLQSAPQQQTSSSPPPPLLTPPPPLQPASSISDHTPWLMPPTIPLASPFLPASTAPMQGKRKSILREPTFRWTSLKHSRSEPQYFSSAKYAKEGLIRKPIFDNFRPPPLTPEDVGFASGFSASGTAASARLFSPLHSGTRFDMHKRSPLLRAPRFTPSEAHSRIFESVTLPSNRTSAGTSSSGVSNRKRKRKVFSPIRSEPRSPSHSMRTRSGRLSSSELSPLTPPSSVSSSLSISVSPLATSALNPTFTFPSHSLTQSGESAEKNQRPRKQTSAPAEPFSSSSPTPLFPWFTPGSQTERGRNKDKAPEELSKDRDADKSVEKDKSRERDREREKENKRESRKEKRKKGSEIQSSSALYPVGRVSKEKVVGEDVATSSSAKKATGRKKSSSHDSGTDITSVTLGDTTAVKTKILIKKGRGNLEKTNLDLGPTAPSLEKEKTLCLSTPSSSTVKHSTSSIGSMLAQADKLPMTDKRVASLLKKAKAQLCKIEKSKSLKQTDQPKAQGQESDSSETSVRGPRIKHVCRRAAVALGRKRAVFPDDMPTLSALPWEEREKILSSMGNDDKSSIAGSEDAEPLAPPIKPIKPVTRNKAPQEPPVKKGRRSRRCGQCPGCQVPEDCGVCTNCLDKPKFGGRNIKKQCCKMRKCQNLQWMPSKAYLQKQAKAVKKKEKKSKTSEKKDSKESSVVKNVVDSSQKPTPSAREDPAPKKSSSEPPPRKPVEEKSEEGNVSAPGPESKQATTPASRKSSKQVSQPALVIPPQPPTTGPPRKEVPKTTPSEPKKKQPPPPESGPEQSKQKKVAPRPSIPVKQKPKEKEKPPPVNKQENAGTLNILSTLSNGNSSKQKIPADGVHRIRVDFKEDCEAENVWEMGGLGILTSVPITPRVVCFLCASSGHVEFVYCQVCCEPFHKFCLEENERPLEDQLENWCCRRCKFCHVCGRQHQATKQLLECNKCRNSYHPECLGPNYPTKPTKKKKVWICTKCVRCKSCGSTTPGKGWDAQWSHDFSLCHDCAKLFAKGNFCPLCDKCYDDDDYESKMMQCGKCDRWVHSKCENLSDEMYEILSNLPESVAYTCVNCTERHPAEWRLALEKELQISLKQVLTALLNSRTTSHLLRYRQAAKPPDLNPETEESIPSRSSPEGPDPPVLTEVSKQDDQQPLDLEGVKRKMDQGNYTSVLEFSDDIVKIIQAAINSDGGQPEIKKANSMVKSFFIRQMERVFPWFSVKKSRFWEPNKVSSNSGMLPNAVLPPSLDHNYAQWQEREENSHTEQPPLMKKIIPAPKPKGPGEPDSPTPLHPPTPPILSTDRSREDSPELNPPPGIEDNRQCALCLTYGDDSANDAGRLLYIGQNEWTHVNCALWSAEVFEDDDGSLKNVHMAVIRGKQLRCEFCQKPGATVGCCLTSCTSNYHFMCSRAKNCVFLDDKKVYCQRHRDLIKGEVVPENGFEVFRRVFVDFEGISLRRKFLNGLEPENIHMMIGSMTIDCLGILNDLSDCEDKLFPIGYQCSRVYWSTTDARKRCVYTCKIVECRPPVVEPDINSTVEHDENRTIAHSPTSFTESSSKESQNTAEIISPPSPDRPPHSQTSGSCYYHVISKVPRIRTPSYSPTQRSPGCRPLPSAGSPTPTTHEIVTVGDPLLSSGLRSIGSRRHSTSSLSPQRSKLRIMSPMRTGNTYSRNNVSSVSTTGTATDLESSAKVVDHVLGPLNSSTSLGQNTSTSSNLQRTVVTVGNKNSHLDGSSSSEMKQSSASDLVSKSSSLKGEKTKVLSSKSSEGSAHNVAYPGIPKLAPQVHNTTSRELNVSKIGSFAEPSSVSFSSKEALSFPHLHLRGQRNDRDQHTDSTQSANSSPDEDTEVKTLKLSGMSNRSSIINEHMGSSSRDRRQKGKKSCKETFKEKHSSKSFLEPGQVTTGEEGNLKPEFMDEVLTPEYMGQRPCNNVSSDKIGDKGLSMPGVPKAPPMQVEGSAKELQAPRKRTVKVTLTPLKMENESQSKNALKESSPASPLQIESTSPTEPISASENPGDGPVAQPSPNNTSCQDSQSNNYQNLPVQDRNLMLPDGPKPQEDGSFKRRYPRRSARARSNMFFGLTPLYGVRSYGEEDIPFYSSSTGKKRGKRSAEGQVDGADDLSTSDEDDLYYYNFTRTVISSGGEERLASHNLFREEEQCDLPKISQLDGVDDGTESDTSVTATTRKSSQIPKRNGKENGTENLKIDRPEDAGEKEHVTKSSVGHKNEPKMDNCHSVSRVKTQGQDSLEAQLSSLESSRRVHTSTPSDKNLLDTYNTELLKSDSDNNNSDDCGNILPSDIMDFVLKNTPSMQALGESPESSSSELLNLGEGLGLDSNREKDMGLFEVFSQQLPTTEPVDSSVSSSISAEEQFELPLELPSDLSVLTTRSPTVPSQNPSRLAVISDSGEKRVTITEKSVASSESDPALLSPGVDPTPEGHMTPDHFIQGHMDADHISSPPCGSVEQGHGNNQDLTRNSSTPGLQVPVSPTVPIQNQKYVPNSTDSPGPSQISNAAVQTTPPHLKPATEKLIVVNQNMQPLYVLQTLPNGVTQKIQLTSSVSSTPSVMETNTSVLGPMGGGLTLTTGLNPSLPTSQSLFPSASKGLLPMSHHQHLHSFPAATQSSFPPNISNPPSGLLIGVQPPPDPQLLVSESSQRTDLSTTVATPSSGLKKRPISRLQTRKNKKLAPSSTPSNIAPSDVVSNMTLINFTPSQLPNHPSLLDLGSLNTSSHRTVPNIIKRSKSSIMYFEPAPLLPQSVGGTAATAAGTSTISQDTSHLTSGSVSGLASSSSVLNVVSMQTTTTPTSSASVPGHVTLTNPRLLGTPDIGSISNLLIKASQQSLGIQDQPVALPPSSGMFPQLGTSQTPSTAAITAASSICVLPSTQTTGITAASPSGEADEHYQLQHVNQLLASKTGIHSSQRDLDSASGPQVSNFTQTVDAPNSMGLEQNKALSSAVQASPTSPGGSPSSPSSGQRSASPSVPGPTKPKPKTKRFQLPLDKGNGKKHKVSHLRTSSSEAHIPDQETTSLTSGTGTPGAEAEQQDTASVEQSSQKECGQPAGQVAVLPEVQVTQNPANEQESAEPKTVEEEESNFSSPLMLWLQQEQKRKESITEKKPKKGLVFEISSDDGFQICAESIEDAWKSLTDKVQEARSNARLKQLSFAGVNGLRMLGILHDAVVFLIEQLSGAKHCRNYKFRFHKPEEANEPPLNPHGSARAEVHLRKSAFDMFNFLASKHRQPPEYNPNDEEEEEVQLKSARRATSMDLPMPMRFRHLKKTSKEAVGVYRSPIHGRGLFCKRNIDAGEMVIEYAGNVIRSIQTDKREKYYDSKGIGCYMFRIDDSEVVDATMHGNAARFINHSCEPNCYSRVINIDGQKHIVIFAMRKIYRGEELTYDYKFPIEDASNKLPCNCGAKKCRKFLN
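Steps: dispense CXXC domain solution (7 uM) → pin compounds or unlabeled HOX-A9 DNA control → 5 min ambient → add FLSN-HOX-A9 solution (50 nM) → spin → 30 min ambient → fluorescence polarization. Tris pH 7.5/NaCl/DTT/BSA buffer.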
TR SRC2 fluor cs – counter-screen for TRb-SRC2 inhibitors: fluorescence interference; TRb/SRC2 Texas Red total fluorescence interference; Potency, µM (doses to about 106 µM), for the others: at the top dose fluorescence change, negative = quenching; 280,000 compounds, 0.29% hits; active means well fitted curve in either direction with a large enough effect; inconclusive means small, poorly fitted or top-dose-only effect; further: potency means the concentration at half of the fitted maximal effect; on the % scale 0 is the no-effect control and ±100 the full control effect
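Human TRβ ligand-binding domain (0.6 uM) and Texas Red SRC2 peptide (20 nM) in Tris buffer with 1 uM T3 and 5% DMSO were incubated with pinned compound for 5 hr at ambient temperature. Total fluorescence was computed as S + 2P (555/632 nm).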
RGS12 GoLoco inh – inhibitors of human Gai1-RGS12 GoLoco interaction (red fluorophore). P63096. 230,000 compounds, 0.44% hits. Potency, µM (doses to about 61.6 µM), for inactives: at the top dose activity, negative = inhibition, usual class: inhibitors. Gai1:RGS12 GoLoco peptide FP, rhodamine, 10 min; active means well fitted inhibition curve with a large enough effect, not every such curve was filed as active; inactive means no such curve, though single readings can be large or run the other way; further: potency means the concentration at half of the fitted maximal effect; on the % scale 0 is the no-effect control and ±100 the full control effect; nearly all actives have a fitted effect of over 30% in size
Menin-MLL FL inh – menin-MLL binding inhibition, fluorescein peptide; Fluorescence polarization, fluorescein-MLL peptide displacement from menin; FP activity change, % at 61.4 µM; 290,000 tested, under 10 active; active means well fitted curve in the direction sought with a large enough effect in the polarisation, not every such curve was filed as active; inconclusive means small, poorly fitted or top-dose-only effect, or effect the other way, or a change in a side signal; inactive means no such curve, though single readings can be large or run the other way; the % refers to the polarisation; further: % of control where 0% means no effect
Menin MLL FP TR – inhibitors of human menin-MLL interaction, mutant MLL peptide | 270,000 compounds, 0.23% hits | O00255 | Potency, µM (titrated, usually from 61.6 µM), for inactives: at the top dose FP activity change, negative = inhibition, most hits filed as inhibitors | Menin + Texas Red MLL mutant peptide, fluorescence polarization; active means well fitted inhibition curve with a large enough effect in the polarisation, with a control signal flat, not every such curve was filed as active; inconclusive means small, poorly fitted or top-dose-only effect, or effect the other way, or a change in a side signal; inactive means no such curve, though single readings can be large or run the other way; the % refers to the polarisation; further: potency means the concentration at half of the fitted maximal effect; % of control where 0% means no effect
TRb SRC2 PPI – inhibitors of human thyroid hormone receptor beta-SRC2 interaction; Potency, µM (top dose mostly 106 µM), inactives show at the top dose activity change, negative = inhibition, actives largely listed as inhibitors; P10828; 280,000 compounds, 0.065% hits; TRbeta-SRC2 peptide binding, fluorescence polarization; receptor liganded with 1 µM T3;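 further: potency means the concentration at half of the fitted maximal effect; plate controls were bound peptide for no effect and peptide without receptor for full effect; nearly all actives have a fitted effect of over 50% in size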
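Binding of a 20-amino-acid Texas Red SRC2 peptide (20 nM) to TRb ligand-binding domain (0.6 uM) with agonist T3 at 1 uM was followed by fluorescence polarization after a 5 hr room-temperature incubation.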
MLL CXXC FP-Fl – disrupts human MLL CXXC domain binding to DNA | shares compounds with MLL CXXC-DNA inh | MLL CXXC-DNA binding, fluorescein FP | Potency, µM (doses to about 345 µM), for the others: at the highest dose activity change, negative = inhibition, most hits filed as inhibitors | 200 compounds, 70% hits; further: potency means the concentration at half of the fitted maximal effect; nearly all actives have a fitted effect of over 80% in size
MLL CXXC TxRed – MLL CXXC-DNA interaction inhibition, Texas Red FP; shares compounds with MLL CXXC-DNA inh; MLL CXXC-DNA binding, Texas Red fluorescence polarization; Potency, µM (doses to about 345 µM), without a hit: top-dose activity change, negative = inhibition, hits mostly inhibitors; 200 compounds, 40% hits; further: potency means the concentration at half of the fitted maximal effect; on the % scale 0 is the no-effect control and ±100 the full control effect; nearly all actives have a fitted effect of over 75% in size
MLL CXXC HTRF – disrupts human MLL CXXC domain binding to DNA by HTRF; AID 624162; MLL CXXC-DNA binding, HTRF, biochemical; Potency, µM (top dose mostly 172 µM), for inactives: top-dose activity change, negative = inhibition, usual class: inhibitors; shares compounds with MLL CXXC-DNA inh; 210 compounds, 30% hits; further: on the % scale 0 is the no-effect control and ±100 the full control effect; nearly all actives have a fitted effect of over 80% in size
Starred values were filed as active, the others as inactive; ? = inconclusive; / = no result shown; [ ] = dose if it differs, or a comment. Unless noted, the call rests on the fitted dose curve; in most records, active means well fitted curve in the direction sought with a large enough effect; inconclusive means small, poorly fitted or top-dose-only effect, or another doubt; inactive means no such curve, though single readings can be large; an effect the other way counts as inactive or inconclusive.

SMILES	MLL CXXC-DNA inh	TR SRC2 fluor cs	RGS12 GoLoco inh	Menin-MLL FL inh	Menin MLL FP TR	TRb SRC2 PPI	MLL CXXC FP-Fl	MLL CXXC TxRed	MLL CXXC HTRF
Cc1cc(N)c2cc(NC(=O)Nc3ccc4nc(C)cc(N)c4c3)ccc2n1	/	/	14.9%[14.2 µM]	-29.9	15.8µM*	/	8.95µM*	?	9.68µM*
CC[C@H](C)[C@H](NC(=O)[C@H](Cc1ccc(O)cc1)NC(=O)[C@H](Cc1cnc[nH]1)NC(=O)[C@H](CCCNC(=N)N)NC(=O)[C@H](CC(C)C)NC(=O)[C@H](C)NC(=O)[C@H](CO)NC(=O)[C@H](Cc1ccc(O)cc1)NC(=O)[C@H](Cc1ccc(O)cc1)NC(=O)[C@H](CCCNC(=N)N)NC(=O)[C@H](C)NC(=O)[C@H](CC(C)C)NC(=O)[C@H](CC(=O)O)NC(=O)[C@H](CCC(=O)O)NC(=O)[C@H](C)NC(=O)[C@@H]1CCCN1C(=O)[C@H](C)NC(=O)[C@H](CC(=O)O)NC(=O)[C@H](CCC(=O)O)NC(=O)CNC(=O)[C@@H]1CCCN1C(=O)[C@H](CC(N)=O)NC(=O)[C@H](CC(=O)O)NC(=O)[C@@H]1CCCN1C(=O)[C@H](CCCCN)NC(=O)[C@@H](N)CO)C(=O)N[C@@H](CC(N)=O)C(=O)N[C@@H](CC(C)C)C(=O)N[C@H](C(=O)N[C@H](C(=O)N[C@@H](CCCNC(=N)N)C(=O)N[C@@H](CCC(N)=O)C(=O)N[C@@H](CCCNC(=N)N)C(=O)N[C@@H](Cc1ccc(O)cc1)C(N)=O)[C@@H](C)O)[C@@H](C)CC	/	-1.0%	/	3.0	-6.0%	8.8%	/	/	/
CCOC(=O)c1c(C)[nH]c(C)c1S(=O)(=O)N1CCCC(C(=O)N2CCN(c3ccccc3F)CC2)C1 (stereo not drawn)	/	-5.1%	/	/	/	-8.9%	/	/	/
O=C1c2ccccc2-c2n[nH]c3cccc1c23	?	-10.2%	5.4%	?	?	3.2%	35.6µM*	?	17.9%
CN1C(=O)C(=O)/C(=C(/O)c2ccc(Br)cc2)C1c1ccc(Cl)cc1 (stereo not drawn)	-2.9%	/	/	-2.2	18.0%	/	/	/	/
COc1cc(/C=C2\C(=O)NN(c3ccccc3)C2=O)cc([N+](=O)[O-])c1O	25.1µM*	-3.0%	-17.1%	7.3	?	-0.2%	44.8µM*	113µM*	26.2%
COc1ccc(-c2nn(-c3ccccc3)cc2/C=C/C(=O)OCC(=O)Nc2ccc(C#N)cc2)cc1	?	-1.0%	4.1%	5.9	?	3.0%	67.7%	?	5.3%
COc1ccc(CCNC(=O)CCCn2c(=O)c3ccccc3n(CC(=O)Nc3ccc(C)cc3Cl)c2=O)cc1OC	/	12.4%	/	/	/	7.6%	/	/	/
COc1cc(/C=C2\C(=O)NN(c3ccc(C)cc3)C2=O)cc([N+](=O)[O-])c1O	22.4µM*	-7.4%	14.8%	3.2	?	-1.4%	17.9µM*	89.5µM*	97.1%
Nc1ncc(O)c(N)n1	/	-11.6%	/	2.9	4.8%	-4.7%	/	/	/
CCOC(=O)c1cc(S(=O)(=O)Nc2cc(F)ccc2C)[nH]n1	/	-5.4%	/	/	/	-3.0%	/	/	/
CCCCC1(C)OC(=O)C(=Cc2ccc(-c3ccc(Cl)c(C(=O)O)c3)o2)C(=O)O1 (stereo not drawn)	39.8µM*	-6.8%	-0.2%	19.6	/	1.6%	22.5µM*	44.8µM*	48.5µM*
CCCC[C@H]1CCCO[C@@](C(=O)NCCN2CCOCC2)(C(F)(F)F)C1	/	-0.1%	/	-0.3	-18.2%	-0.9%	/	/	/
O=C(CCSCCc1ccccn1)Nc1ccccc1C(F)(F)F	/	-26.8%	/	/	/	5.9%	/	/	/
O=C(O)CN1C(=O)/C(=C\c2cccc(OCc3ccc(Cl)cc3Cl)c2)SC1=S	?	/	/	1.3	54.3%	/	?	23.2%	-103.3%
N#CC(C#N)=C(N)/C(C#N)=C/c1ccc2[nH]ccc2c1	/	-12.9%	57.9%	/	/	0.2%	/	/	/
C[Si]1(C)O[Si](C)(C)O[Si](C)(C)O[Si](C)(C)O1	/	5.4%[201 µM]	/	/	/	5.8%[201 µM]	/	/	/
NS(=O)(=O)c1ccc(NC2=CC(=O)C(=O)c3ccccc32)cc1	?	/	/	-5.4	?	/	?	?	107.8%
Cn1nnnc1SCCCNCc1ccccc1OCc1ccccc1F	/	-20.3%	/	/	/	-1.6%	/	/	/
O=S(=O)(NCCc1ccccc1)c1ccccc1Br	/	-2.4%	/	-0.5	-4.7%	2.4%	/	/	/
CSC1=NCCCN1C(=O)c1c(-c2ccccc2Cl)noc1C	?	0.7%	3.1%	-2.8	/	-1.6%	?	24.9%	-4.7%
COc1ccc(C2OC34CCCCC3C(C#N)(C#N)C2(C#N)C(=N)O4)cc1 (stereo not drawn)	28.2µM*	5.0%	-90.2%	?	?	-20.2%	142µM*	113µM*	-3.1%
Cc1ccc(Cl)cc1NC(=O)N1CCC(CN2CCCCCC2)CC1	/	9.5%	/	/	/	1.2%	/	/	/
Nc1cc(C(=O)O)c(N)c2c1C(=O)c1ccccc1C2=O	31.6µM*	44.7µM*[fluorescent]	-11.0%	?	/	39.8µM*	113µM*	40µM*	149.7%
S=C(NC1CCCCC1)N1CCN(C2CCCCC2)CC1	?	-4.3%	8.3%	-10.5	?	4.2%	?	13.7%	-0.3%
SMILES	MLL CXXC-DNA inh	TR SRC2 fluor cs	RGS12 GoLoco inh	Menin-MLL FL inh	Menin MLL FP TR	TRb SRC2 PPI	MLL CXXC FP-Fl	MLL CXXC TxRed	MLL CXXC HTRF
O=C1OC(c2ccc(Cl)cc2)/C(=C(/O)c2ccccc2)C1=O (stereo not drawn)	?	-1.7%	-10.3%	-1.8	34.3%	-17.2%	5.2%	126µM*	30.5%
CCOC(=O)COc1ccc(/C=C2/C(=O)NN(c3ccc(F)cc3)C2=O)cc1OC	?	/	/	4.1	11.1%	/	?	?	17.9%
Cc1ccc(OCC(=O)OC2=C(C(=O)c3ccccc3)N(C)S(=O)(=O)c3ccccc32)cc1	/	1.7%	/	/	/	-4.3%	/	/	/
Fc1ccccc1COc1ccc(Br)cc1CNCc1cccnc1	?	-0.2%	2.4%	-4.7	?	1.1%	?	?	-9.5%
Oc1ccc(Nc2nc3ccccc3n3cnnc23)cc1	/	-0.6%	/	/	/	1.1%	/	/	/
CCn1c(=O)c2ccccc2n(Cc2ccc([N+](=O)[O-])cc2)c1=O	?	/	/	-3.0	21.8%	/	?	?	22.1%
Cn1c(CNc2ccc(Cl)cc2)nc2ccccc21	5.9%	3.5%	0.7%	-4.9	-11.3%	3.5%	/	/	/
CC/C=C/CCCCCCCCCCOC(C)=O	/	-0.1%[201 µM]	/	/	/	-1.2%[201 µM]	/	/	/
